Data published in PubChem BioAssay (NCI).
About 83,000 compounds went through this panel and 20% of them were active in at least one assay; those are over-represented in the sample as a whole.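 Activity criterion: percent growth below 10, measured after cells in 96-well plates were exposed to a single compound concentration for 48 hours.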 Values without a mark were called inactive. Calls of active or inactive are those of the source.

These molecules were tested on MDA-MB-468 breast (assay: NCI-60 one-dose screen, 48 h (100 = growth as untreated, 0 = no growth, -100 = all killed)). Conditions: 10 µM unless noted.
For `CCCCCCCC(=O)OCC/C=C/C1OC1C1OC(=O)/C=C\C=C\C(=O)N(C(C)=O)C(=O)/C=C(/C)CCC2OC2C1OC(=O)NC(C)=O` (stereo not given), the growth was -3.75% (active). With `S=C=Nc1ccc(N2CCOCC2)cc1` the growth was 87%. With `C/C(=C\c1ccc(OCC(=O)O)c(Cl)c1Cl)[N+](=O)[O-]` the growth was 119%. Work on `O=C(/C=C/c1ccc(Br)cc1)c1ccccc1` yielded a growth of 96.3%. In the case of `CCc1ccc(SC2c3ccc(N(CC)CC)cc3Oc3nc(N)c(C#N)c(N)c32)cc1` (stereo not given), the growth is reported as -41% (active). With `O=[N+]([O-])c1ccccc1Sc1ccccc1[N+](=O)[O-]` the growth was 92.1%. With `N#C/C(=C\c1ccc(-c2cccc(C(F)(F)F)c2)o1)c1nc(-c2ccco2)cs1` the growth was -37% (active). With `Nc1c(C(=O)c2ccccc2)sc2nc(-c3cccs3)ccc12` the growth was 3.08% (active). `CCCCCCCCCCCCCCCCCC1=NCCN1C(=O)OCCO` was tested, and the growth was -67.1% (active). For `CCOC(=O)c1c(-c2ccc(Cl)cc2)c(C#N)c(=O)n(-c2ccccc2CC)c1N`, the growth was 98.9%. In the case of `N=C(N)c1ccc(-c2ccc(-c3cccs3)s2)nc1`, the growth is reported as -51% (active). Work on `O=C(Nc1ccc(N2CCCCC2)c(Cl)c1)c1ccc(Br)o1` yielded a growth of 89.7%. `C=CCNC(=S)NN` gave a growth of 56.5%. Molecule `Cc1cccc(OCC(O)CN2CCN(c3ccc(Cl)cc3)CC2)c1` (stereo not given) has a growth of 112%. `O=C(Cc1ccc([N+](=O)[O-])cc1)Oc1ccccc1` gave a growth of 113%. For `CCCCCN(CCCCC)CC(O)c1c(Cl)ccc2ccccc12` (stereo not given), the growth was 78.9%. In the case of `CC[C@@H](C(=O)[C@H](C)[C@H](O)[C@@H](C)[C@H]1O[C@H]([C@@H](CC)C(=O)O)CC[C@H]1C)C1O[C@]2(C=C[C@@H](O)[C@]3(CC[C@@](C)([C@H]4CC[C@](O)(CC)[C@H](C)O4)O3)O2)[C@H](C)C[C@@H]1C` (stereo not given in full), the growth is reported as 0.843% (active). In the case of `CCNCCNc1cc(-c2ccc(F)cc2)c(C#N)c2nc3ccccc3n12`, the growth is reported as -8.31% (active). In the case of `CC(C)(C)CC(C)(C)c1ccc(OCCOCC[N+](C)(C)Cc2ccccc2)cc1`, the growth is reported as -81.8% (active). For `CC(=O)Oc1ccc(C2OC(c3ccc4ccccc4c3OC(C)=O)=NN2C(C)=O)c(OC(C)=O)c1` (stereo not given), the growth was -14.4% (active). Work on `COc1cccc(/C=C2\CCc3ccccc3C2=O)c1` yielded a growth of 63.9%. `C=CCn1c(SCC(=O)Nc2ccc(C(=O)/C=C/c3cc(OC)c(OC)c(OC)c3)cc2)nnc1-c1ccccc1` gave a growth of 82%. Molecule `Cc1nc2scc(-c3ccccc3)n2c(=O)c1CCO` has a growth of 101%. Work on `CCOC(=O)c1c(C)oc2ncnc(Nc3ccc(NC(=O)Nc4cccc(Cl)c4)cc3)c12` yielded a growth of 49.7%. `COC(=O)c1ccc(NC(=S)N2CCc3ccc([N+](=O)[O-])cc3C2)cc1O` gave a growth of 94.2%. In the case of `COc1ccc(-n2c(SCc3cc(OC)c(OC)c(OC)c3)nc3ccc(C)cc3c2=O)cc1`, the growth is reported as 46.8%. In the case of `FC(F)(F)Oc1ccc2nc3nc4ccc[nH]c4cc3c2c1`, the growth is reported as -25.5% (active). In the case of `CCOc1ccccc1C(=O)N1CCN(c2cc(Cl)cc(Cl)c2)CC1`, the growth is reported as 3.92% (active). Molecule `O=C(N/N=C/[C@H](O)[C@H](O)[C@H](O)CO)c1ccc(NC(=O)c2cccnc2)cc1` has a growth of 113%. `CC1=CC2OC34COC3CC(OC(=O)C(F)(F)F)C4(C)C2(C)CC1` (stereo not given) showed a growth of 87.5%. For `CN1/C(=C\C=C\C2=[N+](C)c3ccccc3C2(C)C)C(C)(C)c2ccccc21`, the growth was -40.4% (active). `NC1=NN=C2N(N)C(=O)c3cnn(-c4ccccc4)c3N2c2nc(-c3ccccc3)cc(-c3ccccc3)c21` gave a growth of 110%. `NC1=NN(O)C2=CC([N+](=O)[O-])C=CC2=N1` (stereo not given) gave a growth of 107%. With `C=CC(=O)Nc1ccc(Nc2nccc(-c3ccc(N4CCCC4)c(C#N)c3)n2)cc1` the growth was -9.73% (active). With `Cc1c(C(=O)Nc2nc(-c3ccccc3)cs2)nnn1-c1cccc2ccccc12` the growth was 12.3% [50 µM]. In the case of `ClC(Cl)c1nc(-c2ccccc2)n2nc(-c3ccccc3)cc2n1`, the growth is reported as -52.3% (active). With `CCNC(=O)c1[nH]cc(-c2ccccc2)c1-c1cc(OC)c2c(c1OC)OCO2` the growth was 104%. For `O=CN1N=C(c2ccc3c(c2)OCO3)CC1c1cccc(Nc2ccnc3cc(C(F)(F)F)ccc23)c1` (stereo not given), the growth was 47.1%. `CN1C(=O)N2CN3CCCN(C3)CN3C(=S)NC1C23` (stereo not given) gave a growth of 102%. For `Cc1ccc2nc(-c3ccc(C(=O)NNC(=S)Nc4ccccc4)cc3)[nH]c2c1`, the growth was 98.6%.
